# Compound activity deposited in PubChem by The Scripps Research Institute Molecular Screening Center.
# GPR151 ag: activators of human GPR151, primary screen, cell-based, PathHunter beta-arrestin, luminescence | actives 1% (n = 650,000) | AID 1508602, 2020 | activation, % at 11.2 µM | PathHunter beta-arrestin GPR151 cells; in the data active means activation above about 4.9%;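 further: 0% = median of compound wells and 100% = cells with positive control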
# TEAD-YAP inh: TEAD-YAP interaction inhibition, primary screen, TEAD-YAP interaction inhibitor project, luminescence, HEK-TIYL cells; actives 1.4% (n = 640,000); AID 1259422, 2018; TEAD-Gal4/YAP UAS-luciferase luminescence; inhibition, % at 9.12 µM; in the data active means inhibition above about 32%;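 further: 0% = median of test compound wells and 100% = reference inhibitor wells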
# FBW7 act: FBW7 E3 ligase activators, primary screen, biochemical, AlphaScreen, human. AlphaScreen FBW7–phospho-cyclin E peptide binding, activator screen. AID 1259310, 2017. F-box/WD repeat-containing protein 7 (Homo sapiens), Q969H0. normalized activity (activation), % at 26.1 µM. actives 0.13% (n = 650,000); in the data active means normalized activity above about 1.9%;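 further: purified mutant Fbw7 with reduced substrate affinity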
# MITF primary: MITF inhibitors, primary screen, biochemical, AlphaScreen, human; Microphthalmia-associated transcription factor (Homo sapiens), O75030; actives 0.91% (n = 650,000); inhibition, % at 2.6 µM; AlphaScreen MITF homodimerization, bead proximity signal; AID 1259374, 2018; in the data active means inhibition above about 50%;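 further: 0% = vehicle wells with protein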
# Target sequence (O75030 whole entry, looked up): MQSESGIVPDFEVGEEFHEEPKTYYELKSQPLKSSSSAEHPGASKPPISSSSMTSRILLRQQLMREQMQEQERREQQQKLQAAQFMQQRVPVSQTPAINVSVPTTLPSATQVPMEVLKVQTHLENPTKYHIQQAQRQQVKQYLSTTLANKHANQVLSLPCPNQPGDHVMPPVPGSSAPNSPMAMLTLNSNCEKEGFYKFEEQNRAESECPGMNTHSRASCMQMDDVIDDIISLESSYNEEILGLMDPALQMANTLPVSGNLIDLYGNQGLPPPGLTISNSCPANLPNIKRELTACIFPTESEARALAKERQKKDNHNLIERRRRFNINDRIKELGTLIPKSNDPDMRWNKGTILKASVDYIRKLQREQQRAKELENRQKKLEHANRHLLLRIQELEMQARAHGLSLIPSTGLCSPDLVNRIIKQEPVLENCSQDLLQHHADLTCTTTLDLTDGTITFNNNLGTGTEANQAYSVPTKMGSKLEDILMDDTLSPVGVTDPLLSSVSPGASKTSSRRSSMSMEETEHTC
# * hit, by the source's call; ! = repeats disagree. Shown are actives, neighbours in structure and some others; about 3.5% of the full set was active somewhere.
SMILES,GPR151 ag,TEAD-YAP inh,FBW7 act,MITF primary
CCCOc1ccc2ccccc2c1/C=C1\SC(N)=NC1=O,0,52*,0,5
O=C(Cc1ccc(-n2cccc2)cc1)NCc1ccc(F)cc1,1,60*,0,5
O=C(O)Cc1ccc(Nc2nccc(-c3ccccc3)n2)cc1,0,53*,0,17
CC(C)(c1ccccc1)c1ccc(OCCCNCCN)cc1,1,9,0,-2
COc1ccc(-n2cc(-c3ccc(C)cc3)nc2SCC(=O)Nc2ccccc2C)cc1,0,-16,0,-3
CCOc1ccccc1NC(=O)c1ccc(F)c(S(=O)(=O)N2CCN(c3ccccc3F)CC2)c1,-1,1,0,-3
COc1cccc(-n2c(SCC(=O)Nc3ccc(C(C)C)cc3)nc3n[nH]c(C)c3c2=N)c1,-1,37*,0,-1
O=C(NCCCN1CCOCC1)C(Cc1ccccc1)NS(=O)(=O)c1ccc(Cl)cc1 (centres undefined),-1,1,2.4*,-1
COc1ccc(CC(=O)Nc2cc(Nc3ccccc3NC(C)=O)c(C(F)(F)F)cn2)cc1,-1,67*,0,16
CCn1c2ccccc2n2cc(-c3ccc(Br)cc3)nc12,3,-12,2.3*,-11
Cc1cccc(NC(=O)c2sc3nc(C)nc(N4CCOCC4)c3c2C)c1,1,-9,0,9
Cc1cc(C)n(CCNc2nncc(-c3ccc4c(c3)OCO4)n2)n1,0,28,0,2
CCN1/C(=C/c2ccc3cc(OC)ccc3[n+]2CC)Sc2ccc(Cl)cc21,0,77*,0,2
COC(=O)c1cccc(NC(=O)COc2ccc(C(C)C)c(C)c2)c1,0,-7,1,17
CCCOc1ccc(/C=N/NC(=O)Cc2cn3ccsc3n2)c(O)c1,0,-23,0,2
CCc1ccc(CN2CCC(C(=O)NCc3ccco3)CC2)cc1,-1,9,1,48
COc1ccc(-c2nc(Nc3ccc(Oc4ccccc4)cc3)nc(OC)n2)cc1,2,3,0,16
COc1ccc2c(c1)C=C/C(=C\c1cccc[n+]1C)N2C,2,80*,0,11
COc1c(C)cc(C(=O)C2CCCN(S(=O)(=O)c3ccsc3)C2)cc1C (centres undefined),1,44*,0,3
CCn1c(-c2ccc(OC)cc2)csc1=Nc1ccc(NC(C)=O)cc1,3,65*,0,1
O=C(O)CN1C(=O)/C(=C/c2cccn2-c2ccc([N+](=O)[O-])cc2)SC1=S,3,-9,0,-11
Cc1ccc(F)cc1Nc1ncnc(N)c1[N+](=O)[O-],-1,-1,2.1*,17
Cc1cc(C)nc(/N=C(\N)Nc2ccc(Oc3ccccc3)cc2)n1,0,32*,0,3
CC(=O)c1cccc(-c2nc3c(NCc4nc5ccccc5[nH]4)ncnc3n2C(C)C)c1,-2,-12,0,-2
CCOC(=O)Cc1csc(Nc2ccccn2)n1,1,-8,0,12
SMILES,GPR151 ag,TEAD-YAP inh,FBW7 act,MITF primary
CC(=O)O[C@@H]1[C@@H](O)CN[C@@H]1Cc1ccccc1,-3,101*,0,-2
Cc1ccc(OCC(=O)Nc2ccc(Cl)cn2)c(Br)c1,-2,40*,0,-6
c1cncc(-c2nnc(SCc3nc4ccccc4[nH]3)o2)c1,-1,44*,0,-6
Cc1ccccc1OCC(=O)N/N=C/c1ccc(O)cc1,0,0,0,12
Cc1ccccc1Nc1sc(C(=O)c2ccc(Cl)cc2)c(N)c1C(=O)NCc1ccc(Cl)cc1,1,-2,0,4
O=C(CSc1cn(CCNC(=O)c2ccccc2F)c2ccccc12)NCc1ccccc1,0,6,0,10
CC(Oc1ccc(OCc2ccccc2)cc1)C(=O)Nc1ccc(C(N)=O)cc1 (centres undefined),-2,13,0,12
O=c1[nH]cc(F)c(=O)[nH]1,3,35*!,0,12
O=C(c1ccccc1F)N1CCNCC1,0,-2,0,2
